Assay [1] in a line: qHTS Screen of the MIPE 4.0 Collection Against Ewings Sarcoma (TC32) (AID 1259256). Also: nearly all actives have a fitted effect of over 45% in size. Also: potency is read from the fitted curve at half-maximal effect. Summed up: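 Dose series incubated 48 h with cells in RPMI plus 5% FBS, glutamine and penicillin/streptomycin; cell viability then quantified via CellTiter-Glo.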
The nature of assay [2]: Identifying Small Molecule Inhibitors of Pancreatic Cancer Stem Cells (SN12C, Spheroid) (AID 1259360). Also: potency is read from the fitted curve at half-maximal effect. Conditions: Potency: SN12C spheroid viability. A digest of the protocol: (§1)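 Spheroids grown 14 days in stem cell media on nonadherent hydrogel before screening; cells attached 4 h, then compound exposure 48 h at 37C, 5% CO2. CellTiter-Glo luminescence normalized to DMSO (no inhibition) and no-cell wells (full inhibition).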

Assay [3] can be described thus: P-glycoprotein substrates identified in KB-8-5-11 adenocarcinoma cell line, qHTS therapeutic library screen (AID 1346987). Also: nearly all actives have a fitted effect of over 65% in size. Also: potency is read from the fitted curve at half-maximal effect. Summed up:
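P-gp-mediated resistance screen: KB-8-5-11 cells treated 72 h with compounds in dose-response. CellTiter-Glo viability.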
In general terms: In qHTS, concentration-response curves come from the screen itself.

A short description of assay [4]: NS1 protein of Zika virus - qHTS assay to identify small molecule inhibitors in human HEK 293 cells (AID 1347053). Also: nearly all actives have a fitted effect of over 55% in size. Also: potency is read from the fitted curve at half-maximal effect. Summed up: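 HEK 293 cells pretreated with compound for 1 h, then infected with ZIKV MR766 (MOI 0.5) for 24 h at 37 C. NS1 detected by TR-FRET with two anti-NS1 antibodies; normalized to uninfected (0%) and infected (100%) wells.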
Assay [5] can be described thus: qHTS of pediatric cancer cell lines to identify multiple opportunities for drug repurposing: Primary screen for TC32 cells (AID 1347089). Also: nearly all actives have a fitted effect of over 60% in size. Also: potency is read from the fitted curve at half-maximal effect. Summed up: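 A viability screen of TC32 cells was run over 48 h, with primary MIPE doses spanning 0.78 nM–46 µM and NPC doses 0.59 nM–46 µM. ATP luminescence (CellTiter-Glo) served as the read-out.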
Assay [6] can be described thus: qHTS assay to identify small molecule inhibitors of chordoma cells - UCH-1 (AID 1259355). Also: nearly all actives have a fitted effect of over 55% in size. Summed up:
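Cells (800/well) were seeded and left overnight at 37 C, 5% CO2, then treated with drugs at 15 concentrations plus a combination mix of auranofin, camptothecin, doxorubicin, rubitecan and topotecan. Viability after 48hr was read by CellTiter-Glo luminescence.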

Assay [7] can be described thus: qHTS assay to identify small molecule inhibitors of chordoma cells - UCH-2 (AID 1259356). Also: series mostly up to about 46 µM.
A short description of assay [8]: Identifying Small Molecule Inhibitors of Pancreatic Cancer Stem Cells (A2780, Spheroid) (AID 1259357). Also: potency is read from the fitted curve at half-maximal effect.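 Also: spheroids pre-formed over 14 days in stem cell medium on hydrogel; compound exposure lasted 48 h before the ATP luminescence read.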 The note with it: Potency: A2780 spheroid viability. Summed up: as §1
Assay [9] in a line: Identifying Small Molecule Inhibitors of Pancreatic Cancer Stem Cells (SN12C, Adherent) (AID 1259358).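 Also: cell survival measured after 48 h of compound exposure.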 Also: potency is read from the fitted curve at half-maximal effect. A digest of the protocol: (§2)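 Endpoint: ATP-based luminescence, 48 h drug exposure. Bortezomib at 9.2 uM final as full-kill control; DMSO vehicle as negative control; activity normalized between vehicle and cell-free wells.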
The nature of assay [10]: Identifying Small Molecule Inhibitors of Pancreatic Cancer Stem Cells (Panc1, Spheroid) (AID 1259359).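 Also: potency is read from the fitted curve at half-maximal effect; compound exposure lasted 48 h before reading.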 A digest of the protocol:
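After a 4 h attachment period, compounds were pinned into wells and cultures held 48 h under standard incubator conditions. Viability was then measured as CellTiter-Glo luminescence following 10 min at room temperature.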

In assay [11] the target is T1, Tyrosine-protein phosphatase non-receptor type substrate 1 (Homo sapiens) + Leukocyte surface antigen CD47 (Homo sapiens) (UniProt P78324+Q08722). Kind of assay: CD47-SIRPalpha protein protein interaction - HTRF assay qHTS validation (AID 1347058; active = well fitted curve in the direction sought with a large enough effect in the signal ratio, not every such curve was filed as active; the % refers to the signal ratio;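 also: recombinant soluble extracellular CD47 with His tag and biotinylated SIRPalpha domains; series mostly up to about 38 µM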). Summed up:
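TR-FRET read (Ch1/Ch2 ratio) of soluble extracellular CD47 and Avi-biotinylated SIRPalpha domains in PBS pH 7.4 with 0.05% IGEPAL; 7-point compound titration. Sequential 30 min room-temperature steps; non-biotinylated SIRPalpha as control inhibitor.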

In assay [12] the target is T1, Tyrosine-protein phosphatase non-receptor type substrate 1 (Homo sapiens) + Leukocyte surface antigen CD47 (Homo sapiens). Kind of assay: CD47-SIRPalpha protein protein interaction - Alpha assay qHTS validation (AID 1347059).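 Also: bead proximity luminescence from CD47 binding SIRPalpha after compound preincubation with SIRPalpha.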 A digest of the protocol:
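Biotinylated Avi-tagged SIRPalpha (25 nM) preincubated 30 min with compound, then His-tagged CD47 (12.5 nM) added 30 min; AlphaScreen with Ni-NTA acceptor and streptavidin donor beads. PBS pH 7.4, 0.05% IGEPAL, room temperature; 7-point titrations.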

Assay [13] is described as follows: P-glycoprotein substrates identified in KB-3-1 adenocarcinoma cell line, qHTS therapeutic library screen (AID 1346986).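 Also: potency is read from the fitted curve at half-maximal effect; potency is for cytotoxicity meaning loss of cell viability; nearly all actives have a fitted effect of over 60% in size.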 A digest of the protocol: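 Compounds were tested in dose-response against KB-3-1 and KB-8-5-11 cells at 37 degree C for 72 h, and viability was measured by luminescence. AC50 values came from curve fitting with class-based activity calls.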

Assay [14] in a line: Identifying Small Molecule Inhibitors of Pancreatic Cancer Stem Cells (A278, Adherent) (AID 1259361). Also: nearly all actives have a fitted effect of over 35% in size. A digest of the protocol:
as §2

Assay [15] concerns the target Atrial natriuretic peptide receptor 1 (Homo sapiens) (UniProt P16066). Kind of assay: Natriuretic polypeptide receptor (hNpr1) antagonism - Pilot screen (AID 1347049; calls by dose curve;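 also: agonist-evoked cGMP luminescence read 20 min after hNppA addition; series mostly up to about 58 µM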). A digest of the protocol: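 HEK293 cells expressing hNpr1 and GloSensor cGMP luciferase, 1500/well, loaded with 2% GloSensor reagent 2 h, compound 30 min at room temperature; luminescence read before and 20 min after 0.1 nM hNppA stimulation.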

Assay [16] addresses Atrial natriuretic peptide receptor 2 (Homo sapiens) (UniProt P20594). Put plainly: Natriuretic polypeptide receptor (hNpr2) antagonism - Pilot subtype selectivity assay (AID 1347050; calls by dose curve). A digest of the protocol: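 HEK293 cells expressing hNpr2 and a GloSensor cGMP luciferase sensor, 1500/well, preloaded 2 h with 2% GloSensor reagent, compound 30 min, then 1 nM hNppC for 20 min. Antagonism from luminescence after versus baseline pre-read; LOPAC in 1:5 titrations.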

In assay [17] the target is Parathyroid hormone/parathyroid hormone-related peptide receptor (Homo sapiens) (UniProt Q03431). Put plainly: qHTS for PTHR1 Agonists: Optimization Screen against the NCGC LOPAC library (AID 1347079).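 Also: GloSensor cAMP luminescence in HEK-293 GP2 cells expressing human PTHR1 with IBMX.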 A digest of the protocol:
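Compounds were tested across a qHTS titration. PTHR1-expressing GP2 cells report cAMP rises via GloSensor luminescence after 1 hr compound exposure at 37C with IBMX present.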

Several values for one entry are separate records, joined by “and”; a condition that tells them apart may be missing. Equal values may be shown once. Records with an inconclusive call do not appear. Activity calls are given as the source filed them. Unless noted, calls follow the shape of the dose curve; as a rule, active = well fitted curve in the direction sought with a large enough effect; inconclusive = small, poorly fitted or top-dose-only effect, or another doubt; inactive = no such curve, though single readings can be large; an effect the other way counts as inactive or inconclusive.

T1 sequence (P78324 whole entry, looked up, the tested form may be a part): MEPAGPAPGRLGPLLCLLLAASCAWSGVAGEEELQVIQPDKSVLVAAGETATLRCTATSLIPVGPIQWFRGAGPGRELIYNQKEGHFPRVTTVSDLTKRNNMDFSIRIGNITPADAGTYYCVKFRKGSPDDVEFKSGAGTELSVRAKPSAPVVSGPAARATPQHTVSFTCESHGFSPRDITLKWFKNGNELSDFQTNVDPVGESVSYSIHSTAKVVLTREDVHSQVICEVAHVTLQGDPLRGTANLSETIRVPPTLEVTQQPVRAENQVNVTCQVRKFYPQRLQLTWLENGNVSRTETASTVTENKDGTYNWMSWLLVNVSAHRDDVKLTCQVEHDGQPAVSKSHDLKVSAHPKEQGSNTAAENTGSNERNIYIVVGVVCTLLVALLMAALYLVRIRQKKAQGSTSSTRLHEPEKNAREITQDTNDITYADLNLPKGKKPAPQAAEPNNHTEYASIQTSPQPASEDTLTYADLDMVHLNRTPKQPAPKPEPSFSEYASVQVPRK
T1 sequence (Q08722 whole entry, looked up, the tested form may be a part): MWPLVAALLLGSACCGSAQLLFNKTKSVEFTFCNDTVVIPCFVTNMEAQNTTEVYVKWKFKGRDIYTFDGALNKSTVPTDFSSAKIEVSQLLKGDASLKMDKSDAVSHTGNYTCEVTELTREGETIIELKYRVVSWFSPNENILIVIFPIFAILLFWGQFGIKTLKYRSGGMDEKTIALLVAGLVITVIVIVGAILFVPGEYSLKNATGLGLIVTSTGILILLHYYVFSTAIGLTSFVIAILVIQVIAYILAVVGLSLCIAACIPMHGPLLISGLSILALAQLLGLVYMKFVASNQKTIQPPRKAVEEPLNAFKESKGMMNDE
Chain of Atrial natriuretic peptide receptor 1 (Homo sapiens) (P16066 whole entry, looked up): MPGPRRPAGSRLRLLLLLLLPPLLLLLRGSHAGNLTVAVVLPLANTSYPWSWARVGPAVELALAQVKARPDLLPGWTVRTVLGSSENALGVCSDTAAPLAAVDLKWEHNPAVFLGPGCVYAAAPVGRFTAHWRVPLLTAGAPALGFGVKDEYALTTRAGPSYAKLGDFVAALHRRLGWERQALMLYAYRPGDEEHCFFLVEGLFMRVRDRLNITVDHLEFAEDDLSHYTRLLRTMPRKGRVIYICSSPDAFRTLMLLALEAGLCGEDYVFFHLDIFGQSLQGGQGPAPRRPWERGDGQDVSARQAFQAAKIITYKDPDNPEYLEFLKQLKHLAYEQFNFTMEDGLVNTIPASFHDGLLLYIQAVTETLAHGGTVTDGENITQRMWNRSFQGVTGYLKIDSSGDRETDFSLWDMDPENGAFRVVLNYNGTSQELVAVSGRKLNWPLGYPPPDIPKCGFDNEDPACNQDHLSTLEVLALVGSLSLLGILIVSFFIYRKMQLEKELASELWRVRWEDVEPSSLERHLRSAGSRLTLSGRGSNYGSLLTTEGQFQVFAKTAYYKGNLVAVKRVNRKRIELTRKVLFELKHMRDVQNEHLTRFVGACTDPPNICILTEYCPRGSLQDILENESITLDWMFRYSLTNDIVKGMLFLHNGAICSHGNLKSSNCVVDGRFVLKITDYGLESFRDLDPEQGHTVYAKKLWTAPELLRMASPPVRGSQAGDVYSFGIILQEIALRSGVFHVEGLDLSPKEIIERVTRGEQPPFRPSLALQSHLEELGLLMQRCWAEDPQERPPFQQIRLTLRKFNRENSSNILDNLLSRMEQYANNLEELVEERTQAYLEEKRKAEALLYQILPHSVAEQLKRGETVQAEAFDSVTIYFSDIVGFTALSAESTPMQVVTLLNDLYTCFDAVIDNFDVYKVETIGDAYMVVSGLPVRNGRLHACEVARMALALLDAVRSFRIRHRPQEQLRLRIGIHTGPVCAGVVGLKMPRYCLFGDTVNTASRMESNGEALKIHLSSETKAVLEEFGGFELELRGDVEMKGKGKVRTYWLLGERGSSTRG
Chain of Parathyroid hormone/parathyroid hormone-related peptide receptor (Homo sapiens) (Q03431 whole entry, looked up): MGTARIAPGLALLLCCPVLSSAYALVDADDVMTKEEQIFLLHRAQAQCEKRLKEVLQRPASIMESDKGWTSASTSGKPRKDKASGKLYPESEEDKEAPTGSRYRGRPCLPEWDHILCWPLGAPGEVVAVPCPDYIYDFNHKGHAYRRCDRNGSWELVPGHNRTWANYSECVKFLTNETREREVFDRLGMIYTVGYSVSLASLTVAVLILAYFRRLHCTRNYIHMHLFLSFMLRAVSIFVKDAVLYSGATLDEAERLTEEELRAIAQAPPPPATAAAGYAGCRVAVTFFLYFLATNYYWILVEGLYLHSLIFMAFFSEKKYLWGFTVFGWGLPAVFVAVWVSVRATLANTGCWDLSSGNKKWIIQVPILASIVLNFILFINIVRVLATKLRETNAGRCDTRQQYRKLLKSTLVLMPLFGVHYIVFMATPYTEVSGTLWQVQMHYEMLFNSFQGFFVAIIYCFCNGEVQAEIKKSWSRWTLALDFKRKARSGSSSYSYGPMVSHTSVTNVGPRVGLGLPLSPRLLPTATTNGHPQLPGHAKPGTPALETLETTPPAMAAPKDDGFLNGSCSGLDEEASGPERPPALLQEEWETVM
Chain of Atrial natriuretic peptide receptor 2 (Homo sapiens) (P20594 whole entry, looked up): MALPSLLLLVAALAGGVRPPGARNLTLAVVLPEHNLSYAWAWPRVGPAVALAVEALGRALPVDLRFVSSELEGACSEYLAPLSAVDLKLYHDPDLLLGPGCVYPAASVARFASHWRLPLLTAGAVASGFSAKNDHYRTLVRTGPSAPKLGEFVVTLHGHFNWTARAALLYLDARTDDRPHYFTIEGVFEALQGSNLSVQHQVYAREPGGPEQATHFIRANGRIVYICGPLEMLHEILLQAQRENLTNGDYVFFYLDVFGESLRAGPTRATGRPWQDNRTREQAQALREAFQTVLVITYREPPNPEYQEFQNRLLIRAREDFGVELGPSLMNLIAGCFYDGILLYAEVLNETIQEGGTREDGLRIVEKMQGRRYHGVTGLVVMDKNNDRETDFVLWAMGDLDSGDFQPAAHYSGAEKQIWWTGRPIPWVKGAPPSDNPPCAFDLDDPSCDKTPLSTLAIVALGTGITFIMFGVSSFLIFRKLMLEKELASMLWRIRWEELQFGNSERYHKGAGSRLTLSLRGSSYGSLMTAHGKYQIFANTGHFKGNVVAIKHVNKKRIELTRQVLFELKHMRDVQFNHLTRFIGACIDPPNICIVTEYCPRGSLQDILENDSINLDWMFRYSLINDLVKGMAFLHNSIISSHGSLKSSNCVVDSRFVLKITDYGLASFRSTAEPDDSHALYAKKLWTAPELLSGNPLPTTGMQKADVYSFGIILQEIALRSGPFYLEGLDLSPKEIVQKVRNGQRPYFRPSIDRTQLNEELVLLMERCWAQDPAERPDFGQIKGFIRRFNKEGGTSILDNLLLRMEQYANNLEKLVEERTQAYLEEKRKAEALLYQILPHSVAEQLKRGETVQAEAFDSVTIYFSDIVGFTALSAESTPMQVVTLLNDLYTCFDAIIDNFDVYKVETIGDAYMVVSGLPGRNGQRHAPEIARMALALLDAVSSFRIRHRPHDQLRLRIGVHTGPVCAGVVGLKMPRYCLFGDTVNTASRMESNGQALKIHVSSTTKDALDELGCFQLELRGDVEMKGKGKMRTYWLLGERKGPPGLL

In the case of `COc1cc(Nc2ncc3c(n2)-c2ccc(Cl)cc2C(c2c(F)cccc2OC)=NC3)ccc1C(=O)O`, the Potency in assay [1] is 0.059 µM (active); in [3], 0.0833 µM (active); in [5], 0.186 µM (active). The Potency entry in [2] and in [4] was “inactive” each time.

With `CCCc1nc2c(C)cc(-c3nc4ccccc4n3C)cc2n1Cc1ccc(-c2ccccc2C(=O)O)cc1`, the Potency entry in assay [6], in assay [8], in assay [9], in [2], in [3] and in assay [4] was “inactive” throughout. Besides, the Potency entry in assay [5] was “inactive”. Further, the compound was called inactive in assay [7].

With `O=C(c1cc(Cc2n[nH]c(=O)c3ccccc23)ccc1F)N1CCN(C(=O)C2CC2)CC1`, the values for the Potency in assay [1], in assay [2] and in [5] were 3.72 µM (active), 18.7 µM (active) and 16.5 µM (active), respectively. Moreover, the Potency entry in assay [3] and in [4] was “inactive” in each case.

For `O=C(Nc1cccnc1)N1CCC(Cc2cccc(Oc3ccc(C(F)(F)F)cn3)c2)CC1`, the Potency in assay [8] was 18.7 µM (active). The Potency result in assay [9] and in [2] was “inactive” in each case.

As to `OC[C@H](Cc1ccccc1)Nc1nc(Oc2ccc3c(c2)CCC3)nc2c1ncn2Cc1ccc(-c2ccccc2)cc1`, the Potency is 6.62 µM (active) in [1] and 4.18 µM (active) in assay [4]. For the same compound, the Potency result in assay [5] was “inactive”.

`CCN(CCCO)CCCOc1ccc2c(Nc3cc(CC(=O)Nc4cccc(F)c4)[nH]n3)ncnc2c1`: the Potency entry in [9] and in [2] was “inactive” throughout.

For `CCC(=O)N[C@H]1CC[C@H](C(=O)N(C)c2ccc(-c3nc4ccccc4o3)cc2)C1`, the Potency in assay [8] is 14.8 µM (active); in assay [10], 3.72 µM (active); in assay [2] it was 18.7 µM (active). Further, the Potency result in [4] and in assay [5] was “inactive” each time.

`CCn1c(-c2nonc2N)nc2cnc(Oc3cccc(NC(=O)c4ccc(OCCN5CCOCC5)cc4)c3)cc21`: the Potency in assay [1] is 5.9 µM (active); in assay [3], 1.64 µM (active); in assay [4] it was 14.8 µM (active). For the same compound, the Potency entry in assay [5] is “inactive”.

In the case of `O=C(O)c1ccc(-c2c[nH]c3ccc(-c4ccccc4)cc23)cc1C1CCCC1`, the Potency entry in assay [8], in [9] and in assay [2] was “inactive” in each case.

In the case of `COc1ccc(C2=N[C@H](c3ccc(Cl)cc3)[C@H](c3ccc(Cl)cc3)N2C(=O)N2CCNC(=O)C2)c(OC(C)C)c1`, in assay [1], the Potency was 16.6 µM (active). Further, the Potency result in assay [2] and in assay [5] was “inactive” in each case.

Consider `CC(C=CC1=C(C)CCCC1(C)C)=CC=CC(C)=CC(=O)O`, for which the Potency in assay [1] was 20.9 µM (active) and 3.72 µM (active). Also, the Potency entry in assay [3], in assay [4] and in [5] was “inactive” throughout.

Take `COc1ccc2nc(S(=O)Cc3ncc(C)c(OC)c3C)[nH]c2c1` (centres undefined): the Potency result in [6], in [9], in assay [2], in [3], in [4] and in [5] was “inactive” each time. Also, the call in assay [7] was inactive.

`CCc1cncnc1N1CCN(Cc2nc3ccc(C(F)(F)F)cc3[nH]2)CC1`: the figures for the Potency in assay [1] and in assay [2] were 16.6 µM (active) and 14.8 µM (active), respectively. For the same compound, the Potency result in [4] and in [5] was “inactive” in each case. The outcome in [11] and in assay [12] was inactive.

On to `CCOc1cc(N2CCC(O)CC2)ccc1Nc1ncc2c(n1)N(C)c1ccccc1C(=O)N2C`, for which the Potency is 16.6 µM (active) in assay [1], 8.2 µM (active) in [13], 18.4 µM (active) in assay [3] and 23.4 µM (active) in [5]. Moreover, the Potency result in assay [4] is “inactive”.

Consider `CCCS(=O)(=O)Nc1ccc(F)c(C(=O)c2c[nH]c3ncc(-c4ccc(Cl)cc4)cc23)c1F`, for which the Potency in [1] was 20.9 µM (active). Further, the Potency entry in assay [3], in assay [4] and in assay [5] was “inactive” each time.

Take `CS(=O)(=O)Oc1ccc2c(NC(N)=O)c(C(=O)c3ccc(Cl)cc3Cl)oc2c1`: the Potency in [8] was 11.8 µM (active). Also, the Potency entry in [2], in assay [3], in assay [4] and in assay [5] was “inactive” in each case.

As to `CCOC(=O)N[C@@H]1CC[C@@H]2[C@@H](C1)C[C@H]1C(=O)O[C@H](C)[C@H]1[C@@H]2C=Cc1ccc(-c2cccc(F)c2)cn1`, the Potency in [1] was 18.7 µM (active); in [2], 14.8 µM (active). Moreover, the Potency entry in assay [4] is “inactive”.

Take `Cc1ccc(-n2nc(C(C)(C)C)cc2NC(=O)Nc2ccc(OCCN3CCOCC3)c3ccccc23)cc1`: the Potency in [1] was 20.9 µM (active). For the same compound, the IC50 (viability decrease) in [14] was 18.7 µM (active). Moreover, the Potency entry in assay [4] and in assay [5] was “inactive” each time.

For the compound `Cn1cnc2c(F)c(Nc3ccc(Br)cc3Cl)c(C(=O)NOCCO)cc21`, in assay [1], the Potency was 20.9 µM (active). The Potency result in assay [3], in assay [4] and in assay [5] was “inactive” in each case.

As to `CCCCCCCc1ccc(CCc2cccc(O)c2C(=O)O)cc1`, the Potency result in [8], in assay [9] and in [5] was “inactive” in each case.

With `O=S(=O)(N=Cc1c(O)ccc2ccccc12)c1cccs1`, in [1], the Potency was 0.372 µM (active). In addition, the Potency result in assay [2], in assay [3], in [4] and in assay [5] was “inactive” throughout.

As for `Cc1cccc(-c2nn(C(=S)Nc3ccccc3)cc2-c2ccnc3ccccc23)n1`, the Potency result in [1], in [3], in assay [4] and in assay [5] was “inactive” each time.

`CN(C)c1ccc(Nc2nc(N)n(C(=O)c3c(F)cccc3F)n2)cc1`: the Potency in assay [8] is 18.7 µM (active). Further, the IC50 (viability decrease) in [14] was 16.6 µM (active). Also, in assay [4], the Potency result was “inactive”.

As to `CNCc1ccc(-c2[nH]c3cc(F)cc4c3c2CCNC4=O)cc1`, in [1], the Potency is 16.6 µM (active). The IC50 (viability decrease) in [14] was 20.9 µM (active). Also, the Potency result in [3], in [4] and in assay [5] was “inactive” each time.

In the case of `OCCn1cc(-c2cnc3nnn(Cc4ccc5ncccc5c4)c3n2)cn1`, the Potency entry in assay [1], in assay [3], in assay [4] and in [5] was “inactive” each time.

Take `CC(C)(C)OC(=O)CN(Cc1ccc(Cl)cc1)Cc1ccc([N+](=O)[O-])s1`: the Potency was 4.69 µM (active) in assay [9] and 7.43 µM (active) in [10]. The Potency entry in assay [2], in assay [4] and in assay [5] was “inactive” in each case.

In the case of `CCOc1ccc(Cc2cc([C@@H]3O[C@H](CO)[C@@H](O)[C@H](O)[C@@H]3O)ccc2Cl)cc1`, the Potency entry in [8], in assay [2], in assay [3], in assay [4] and in assay [5] was “inactive” throughout.

`C[C@]12CCC(=O)C=C1CC[C@@H]1[C@@H]2[C@@H](O)C[C@@]2(C)[C@H]1CC[C@]2(O)C(=O)CO`: the Potency result in assay [8], in assay [2], in assay [16], in assay [4] and in assay [5] was “inactive” each time. Moreover, the result in [15] and in assay [17] was inactive.

For the origin of these results see PubChem BioAssay (NCATS).
